Reference: PubChem BioAssay (NCATS)
Results filed as inconclusive are left out. Activity calls are given as the source filed them. Unless noted, the call rests on the fitted dose curve; in most records, active means well fitted curve in the direction sought with a large enough effect; inconclusive means small, poorly fitted or top-dose-only effect, or another doubt; inactive means no such curve, though single readings can be large; an effect the other way counts as inactive or inconclusive.

Tests used:
[1] = biological target: Cytochrome P450 2C9 (Homo sapiens) (UniProt P11712); assay: Cytochrome P450 family 2 subfamily C member 9 (CYP2C9) small molecule antagonists: luciferase biochemical (cell-free) qHTS assay (AID 1645842; active means well fitted curve in the direction sought with a large enough effect in the repeat runs; an effect the other way counts as inactive or inconclusive; further: nearly all actives have a fitted effect of over 55% in size); conditions: P450-Glo CYP2C9 enzyme assay, luciferin luminescence; series mostly up to 57.4 µM
Sequence of Cytochrome P450 2C9 (Homo sapiens) (P11712 whole entry, looked up): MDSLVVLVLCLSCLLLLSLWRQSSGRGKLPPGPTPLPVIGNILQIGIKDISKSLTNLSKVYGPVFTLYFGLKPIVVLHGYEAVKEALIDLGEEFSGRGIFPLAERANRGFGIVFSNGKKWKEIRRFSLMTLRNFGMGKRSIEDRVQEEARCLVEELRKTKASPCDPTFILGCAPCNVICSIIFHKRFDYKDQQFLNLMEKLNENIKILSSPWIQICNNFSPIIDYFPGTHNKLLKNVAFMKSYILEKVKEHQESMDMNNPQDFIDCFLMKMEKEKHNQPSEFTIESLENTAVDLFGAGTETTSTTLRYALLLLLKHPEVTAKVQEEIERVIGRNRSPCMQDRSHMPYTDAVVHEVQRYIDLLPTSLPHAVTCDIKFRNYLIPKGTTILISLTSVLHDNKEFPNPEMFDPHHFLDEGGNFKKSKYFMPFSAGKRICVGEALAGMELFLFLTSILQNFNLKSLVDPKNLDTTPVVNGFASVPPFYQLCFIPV
Outline: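 Luminescence, after 20 min with luciferin detection reagent, reflected CYP2C9 turnover during a 1 h NADPH-driven reaction at 37C. Enzyme-substrate mix contained 0.4% bovine serum albumin and was preincubated with compound 10 min at room temperature.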

[2] = Primary qHTS for inhibitors of nuclear receptor binding SET domain protein 2 (NSD2) in an isogenic RCH-ACV NSD2 p.E1099K mutant (9B) (AID 1645876); conditions: RCH-ACV NSD2 E1099K (9B) viability, CellTiter-Glo, 72 h; series mostly up to 44.9 µM; further: nearly all actives have a fitted effect of over 70% in size
[3] = Primary qHTS for inhibitors of nuclear receptor binding SET domain protein 2 (NSD2) in an RCH-ACV wild type WT cells (2C) (AID 1645877); conditions: RCH-ACV (leukaemia line) NSD2 WT (2C) viability, CellTiter-Glo, 72 h; series mostly up to 44.9 µM; further: nearly all actives have a fitted effect of over 70% in size
Potency means the concentration at half of the fitted maximal effect.

Structure (SMILES) | Potency [1] | Potency [2] | Potency [3]
COc1cc2ncnc(Oc3ccc(CC(=O)Nc4cnn(C(C)C)c4)cc3)c2cc1OC | 13.5 µM (active) | 16.3 µM (active) | –
O=C(NC1CCN(CCCCC2(C(=O)NCC(F)(F)F)c3ccccc3-c3ccccc32)CC1)c1ccccc1-c1ccc(C(F)(F)F)cc1 | 15.1 µM (active) | 2.9 µM (active) | 2.9 µM (active)
O=C(Nc1ccc(CN2CCOCC2)cc1)c1ccc(-c2cccc(Cl)c2)o1 | 19 µM (active) | 16.3 µM (active) | 11.5 µM (active)
Cc1nc(C#Cc2ccnc(Cl)c2)c(C)n1-c1ccc(OC(F)(F)F)cc1 | 8.49 µM (active) | 18.3 µM (active) | 10.3 µM (active)
O=C(Nc1nnc(-c2ccc3c(c2)OCCO3)o1)C1CCCCC1 | inactive | inactive | inactive
CCN1C(C)(C)CC(Oc2ccc(C(=O)Nc3ccc(NC(=O)Nc4cc(C(C)(C)C)on4)cc3)nc2)CC1(C)C | inactive | 4.11 µM (active) | 6.51 µM (active)
